Reference: PubChem BioAssay

Test: growth of efflux-deficient E. coli DRC39 – strain DRC39, OD650, 24 h, E. coli filamentation inducers, primary screen (AID 1178);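 note: growth measured as culture turbidity by optical density at 650 nm; test concentration not given here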
Conditions: E. coli DRC39 acrAB, higher = more signal, called active from +8 up or from −8 down

z-score, inactive:
O=C1OCC=C[C@H]2OC34C=CCN(c5ccc(Cl)cc5)C(=O)[C@H]3N(CCCO)C(=O)[C@@H]4[C@@H]12 (stereo partly specified) 0.958
O=c1cccc(-c2ccccc2)o1 -0.438
C=C(COC)C(=O)CC[C@H](OC(=O)c1cccnc1)c1ccccc1OCCO -0.438
CCCCCN1CC=CC23O[C@@H]4C=CCCOC(=O)C4[C@H]2C(=O)N(CCCO)[C@@H]3C1=O (stereo partly specified) -0.761
CCN(CC)c1ccc(N2CC=CC34O[C@@H]5C=CCOC(=O)[C@@H]5[C@H]3C(=O)N(CCCCCO)[C@@H]4C2=O)cc1 (stereo partly specified) 0.831
C#C[C@H]1Oc2ccccc2S(=O)(=O)N2CCC[C@@H]12 0.0374
O=C1C2C=CC(C(O)c3ccc(B(O)O)cc3)N(Nc3ccc([N+](=O)[O-])cc3)C2C(=O)N1c1ccccc1 (stereo unspecified) -1.01
O=C1OCCC/C=C\[C@H]2OC34C=CCN(CCN5CCOCC5)C(=O)[C@H]3N(CCO)C(=O)[C@@H]4C12 (stereo partly specified) -1.12
CC(=O)n1cc(C(O)C2C=CC3C(=O)N(c4ccccc4)C(=O)C3N2Nc2ccc(C#N)cc2)c2ccccc21 (stereo unspecified) -0.698
COc1ccc(C(=O)Nc2cccc(CN3C(=O)[C@@]4(O[C@@H](CCn5cc([C@H](O)c6ccccc6)nn5)[C@H]([Si](C)(C)c5ccc(OC)cc5)[C@H]4C)c4ccccc43)c2)cc1 0.259
COC(=O)[C@@]1(Cc2ccc(F)cc2)[C@H]2c3cc(C(=O)N4CCCC4)n(CCc4ccc(OC)c(Br)c4)c3C[C@H]2CN1C(=O)c1ccccc1 -0.588
